# Results taken from PubChem BioAssay.
# Calls of active or inactive are those of the source. Unless noted, the rule behind the calls is not given here.
# Key:
# [1] = test system: XIP peptide (Xip251-270) binding; assay: small-molecule binders of XIP peptide, primary screen, biochemical, small-molecule microarray, fluorescence 635/667 nm, 0.1 µg/mL protein (AID 1182); details: fluorescent protein binding, 635 nm, higher = more signal, called active from +8 up or from −8 down
# XIP peptide (Xip251-270) = assay: small-molecule binders of XIP peptide, primary screen, biochemical, small-molecule microarray, fluorescence 635/667 nm, 0.5 µg/mL protein (AID 1183); details: small-molecule microarray binding, fluorescence 635 nm; higher = more signal
# [2] = Plasmodium falciparum growth inhibition, primary screen, strain 3D7, DAPI fluorescence, 100 nL (AID 1184);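 note: parasites grown inside human red blood cells in medium with human serum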; details: P. falciparum 3D7 growth, 3 d, higher = more signal
# [3] = molecular target: Homeobox protein Hox-A13 (Mus musculus) (UniProt Q62424); assay: inhibitors of HoxA13-DNA binding, primary screen, biochemical, fluorescence polarization, labeled oligonucleotide (AID 1185); details: 15 min, higher = more signal, called active from +8 up or from −8 down
# Sequence of Homeobox protein Hox-A13 (Mus musculus) (Q62424 whole entry, looked up): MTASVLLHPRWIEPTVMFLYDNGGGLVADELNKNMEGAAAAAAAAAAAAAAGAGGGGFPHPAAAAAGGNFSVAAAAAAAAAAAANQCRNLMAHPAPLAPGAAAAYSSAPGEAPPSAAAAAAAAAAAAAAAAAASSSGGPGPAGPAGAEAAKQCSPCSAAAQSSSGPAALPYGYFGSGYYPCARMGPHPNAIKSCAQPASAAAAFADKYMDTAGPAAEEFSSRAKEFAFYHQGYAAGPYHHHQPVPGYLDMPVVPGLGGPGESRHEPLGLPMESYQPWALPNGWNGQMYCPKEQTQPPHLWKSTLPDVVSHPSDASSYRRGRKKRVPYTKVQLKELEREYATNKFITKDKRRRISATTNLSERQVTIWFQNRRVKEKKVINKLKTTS
# [4] = inhibitors of hydroxyurea-induced Chk1 phosphorylation, primary screen, imaging, HeLa, phospho-Chk1 antibody, percent positive cells (AID 1186); details: hydroxyurea-induced phospho-Chk1 immunofluorescence imaging, higher = more signal
# [5] = inhibitors of hydroxyurea-induced Chk1 phosphorylation, primary screen, imaging, HeLa, phospho-Chk1 nuclear intensity (AID 1187); details: hydroxyurea-induced phospho-Chk1 immunofluorescence imaging, higher = more signal
Compound,composite z-score [1],composite z-score (XIP peptide (Xip251-270)),z-score [2],z-score [3],z-score [4],z-score [5]
C=C(CCCC)C(=O)CC[C@@H](OC(=O)c1cccnc1)c1ccc(CO)o1,0.67 (inactive),0.561,-0.46,-4.35 (inactive),0.575 (inactive),-0.023 (inactive)
CCCCN1CC=CC23O[C@@H]4/C=C\CCC(C)OC(=O)C4[C@H]2C(=O)N(CCCCCO)[C@@H]3C1=O (some centres not stated),-0.725 (inactive),0.552,-0.232,-4.53 (inactive),-0.795 (inactive),-0.518 (inactive)
O=C(NCc1ccccc1)[C@@]1(CCS(=O)(=O)c2ccccc2)N=C(c2ccc(OCCCO)cc2)O[C@H]1c1ccccc1,0.429 (inactive),0.565,-2.05,-1.15 (inactive),-0.751 (inactive),-0.64 (inactive)
CCOC(=O)C1=CCC(c2ccccc2)N(S(=O)(=O)CC[Si](C)(C)C)C1 (configuration not stated),-0.0447 (inactive),0.113,-0.391,-2.31 (inactive),-0.262 (inactive),0.0088 (inactive)
CN1C(=O)C2C=CC(C(O)c3ccccc3)N(Nc3ccccc3)C2C1=O (configuration not stated),0.599 (inactive),0.357,-0.206,-2.83 (inactive),0.861 (inactive),0.163 (inactive)
CCOC1=C2C(CN(S(=O)(=O)c3ccc(C)cc3)C2c2ccc(C)cc2)C2C(=O)N(c3ccccc3)C(=O)C2C1 (configuration not stated),-0.0729 (inactive),0.457,0.694,-1.82 (inactive),0.218 (inactive),0.402 (inactive)
CN1C(=O)C2C=CC(C(O)c3ccc(-c4ccccc4)s3)N(N(c3ccccc3)c3ccccc3)C2C1=O (configuration not stated),0.254 (inactive),0.322,0.33,0.329 (inactive),0.288 (inactive),-0.108 (inactive)
C=C(CCCC)C(=O)CC[C@H](OC(=O)c1cccnc1)c1ccccc1OCCO,0.0328 (inactive),0.222,-3.02,-5.25 (inactive),-1.12 (inactive),-0.27 (inactive)
O=C(NCc1ccc(F)cc1)[C@H]1C[C@H]2C(=O)N[C@@H](Cc3ccccc3)C(=O)N2[C@H]1c1ccc(O)cc1,0.114 (inactive),0.832,-0.237,-1.6 (inactive),-0.762 (inactive),-0.352 (inactive)
CCN(CC)c1ccc(N2CC=CC34O[C@@H]5/C=C\CCCOC(=O)C5[C@H]3C(=O)N(CCO)[C@@H]4C2=O)cc1 (some centres not stated),0.482 (inactive),0.643,-1.52,-5.79 (inactive),0.225 (inactive),0.161 (inactive)
C=CC[C@@]1(C(=O)N(C)C)N=C(c2ccc(OCCCO)cc2)O[C@@H]1c1ccccc1N=[N+]=[N-],0.158 (inactive),0.888,-2.09,-3.42 (inactive),0.0664 (inactive),0.157 (inactive)
[N-]=[N+]=NCc1ccccc1[C@@H]1OC(c2ccc(OCCCO)cc2)=N[C@]1(CCS(=O)(=O)c1ccccc1)C(=O)NCCN1CCOCC1,1.16 (inactive),0.853,-2.19,-2.41 (inactive),0.0054 (inactive),-0.373 (inactive)
C=CCNC(=O)[C@H]1[C@@H]2C(=O)O[C@@H](c3ccccc3)[C@@H](c3ccccc3)N2[C@@H](c2ccc(O)cc2)[C@]12C(=O)N(C(=O)OCCOC)c1ccc(C#CCNC(N)=O)cc12,0.17 (inactive),0.53,2.38,-3.07 (inactive),-0.237 (inactive),-0.625 (inactive)
C#CCN(CC1=CCCCC1)[C@H](c1ccccc1Br)[C@@H](O)Cc1ccccc1,0.0838 (inactive),-0.43,0.47,-0.843 (inactive),-0.164 (inactive),-0.155 (inactive)
COC(=O)[C@@]1(Cc2ccccc2)[C@H]2c3cc(C(=O)N(C)C)n(CCSCCO)c3C[C@H]2CN1C(=O)c1ccccc1,0.115 (inactive),0.443,-0.522,-4.76 (inactive),0.585 (inactive),0.248 (inactive)
COc1ccc([Si](C)(C)[C@H]2[C@H](CCO)O[C@@]3(C(=O)N(C)c4c(Br)cc(C)cc43)[C@@H]2C)cc1,0.307 (inactive),0.837,-2.71,-5.78 (inactive),-1.08 (inactive),-1.73 (inactive)
COC(=O)[C@@]1(Cc2ccc(OC)cc2)[C@H]2c3cc(C(=O)N(C)C)n(CCN4CNCC4=O)c3C[C@H]2CN1C(=O)c1ccccc1,0.384 (inactive),-0.144,-1.23,-4.73 (inactive),-0.648 (inactive),-0.397 (inactive)
O=C1[C@H]2C=C(Br)[C@H](C[C@@H]2OCCCCO)[C@@]12CO2,0.091 (inactive),0.141,-0.234,-1.71 (inactive),-0.0513 (inactive),-0.265 (inactive)
CO[C@H]1O[C@H](CO)[C@@H](OC(=O)Nc2ccc(Br)cc2)[C@H](OC(=O)c2cc3ccccc3[nH]2)[C@H]1OC(=O)c1cc2ccccc2[nH]1,1.36 (inactive),0.716,-1.64,-2.09 (inactive),-0.547 (inactive),-0.872 (inactive)
C=CCOC(=O)[C@H]1[C@@H]2C(=O)O[C@@H](c3ccccc3)[C@@H](c3ccccc3)N2[C@@H](c2ccc(OCCOC(=O)[C@H]3C[C@H]4C(=O)N[C@@H](CC(C)C)C(=O)N4[C@H]3c3ccc(O)cc3)cc2)[C@]12C(=O)Nc1ccc(I)cc12,0.626 (inactive),0.75,-0.061,6.65 (inactive),0.293 (inactive),0.198 (inactive)
COCCOC(=O)N1C(=O)[C@@]2(c3cc(C#Cc4ccc(OC)cc4)ccc31)[C@H](C(N)=O)[C@H]1C(=O)O[C@H](c3ccccc3)[C@H](c3ccccc3)N1[C@@H]2c1ccccc1OCCO,1.85 (inactive),0.888,-2.04,-1.77 (inactive),-0.111 (inactive),-0.559 (inactive)
NC(=O)[C@@H]1[C@H]2C(=O)O[C@H](c3ccccc3)[C@H](c3ccccc3)N2[C@H](c2ccc(O)cc2)[C@@]12C(=O)Nc1ccc(C#CC3(O)CCCCCC3)cc12,0.734 (inactive),0.458,0.907,-3.37 (inactive),-0.0527 (inactive),0.0812 (inactive)
CC(C)(C)OC(=O)CC[C@]12N=C(c3ccc(OCCCO)cc3)O[C@H]1c1ccccc1N(CCS(=O)(=O)c1ccccc1)C2=O,1.11 (inactive),0.781,-1.96,-2.7 (inactive),-0.266 (inactive),-0.249 (inactive)
CCOC(=O)C[C@H]1[C@H](OC(=O)Cc2ccc3c(c2)OCO3)[C@@H](NC(=O)c2ccc(-c3ccccc3)cc2)c2cc(OCCCO)ccc2N1C(=O)Cc1ccc(OC)cc1,0.784 (inactive),0.0066,-1.72,-1.61 (inactive),-0.324 (inactive),-0.116 (inactive)
COCCCN1C(=O)[C@@]2(c3ccc([N+](=O)[O-])cc3)CC(=O)N(C3CCCCC3)[C@@H]2c2ccc(CO)cc21,0.0996 (inactive),0.154,-0.599,-0.329 (inactive),0.0889 (inactive),0.133 (inactive)
CC(C)C(CO)N1C(=O)[C@@H]2[C@H]3C(=O)OCC=C[C@H]3OC23C=CCN(C(C)C)C(=O)[C@@H]13 (some centres not stated),1.63 (inactive),-0.0455,-0.499,-4.02 (inactive),0.475 (inactive),0.305 (inactive)
CCCCN1CC=CC23O[C@@H]4C=CCOC(=O)[C@@H]4[C@H]2C(=O)N(CCCCCO)[C@@H]3C1=O (some centres not stated),-0.338 (inactive),0.0889,-0.198,-3.39 (inactive),-0.0035 (inactive),-0.504 (inactive)
